# Results published in PubChem BioAssay (Tox21).
# Active and inactive are the calls of the source. Calls come from the whole dose curve; as a rule, active = well fitted curve in the direction sought with a large enough effect in the repeat runs; inconclusive = weak or mixed curves; inactive = flat fitted curve, though single readings scatter.
# Assay: qHTS assay to test for compound auto fluorescence at 535 nm (green) in HepG2 cell free culture (AID 720686)
# Details: Cell-free medium, green autofluorescence 485/535 nm; series mostly up to 91.3 µM
# % is set by controls: 0 for no effect and ±100 for the full control effect.
Compound,outcome,"fluorescence, % of fluorescein control"
CCCCS,inactive,
CCNC(=O)C(C)OC(=O)Nc1ccccc1 (centres undefined),inactive,
CC(C)(Sc1cc(C(C)(C)C)c(O)c(C(C)(C)C)c1)Sc1cc(C(C)(C)C)c(O)c(C(C)(C)C)c1,,-0.106% [at 18.6 µM] (inactive)
O=C(O)CCC(=O)Nc1ccc(S(=O)(=O)Nc2nccs2)cc1,,0.022% [at 18.6 µM] (inactive)
Cc1ccccc1C#N,inactive,
COC(=O)c1ccccc1Cl,inactive,
Cc1ccc2cccnc2c1,inactive,
Cc1cc(N)no1,inactive,
CN(C)CCC[C@@]1(c2ccc(F)cc2)OCc2cc(C#N)ccc21,inactive,
CCN(CC)CC,inactive,
C=C(C)C(=O)OCCOC1CC2CC1C1C=CCC21 (centres undefined),inactive,
O=C(O)CCCCCCCCCC(=O)O,inactive,
CC(O)CCCCn1c(=O)c2c(ncn2C)n(C)c1=O (centres undefined),inactive,
CCOCCOCCOC(C)=O,inactive,
CCCCCC(=O)CC,inactive,
C/C=C(\C)C=O,inactive,
Cc1ccc(NC(N)=O)cc1,inactive,
CCCC(=O)OC,inactive,
CCc1ccc(CC)cc1,inactive,
CCCCCCCCCCCCCCCC(=O)OC,,-0.0231% [at 18.6 µM] (inactive)
O=S(=O)(O)CC(O)CCl (centres undefined),inactive,
CC[N+](C)(CC)CC,inactive,
CCCCCCCCCCCCCCCCN(C)C,,0.006% [at 3.72 µM] (inactive)
Cc1cc(C)c(C)c(C)c1,inactive,
O=C(O)COc1ccc2ccccc2c1,inactive,
Cc1ccc(N)nc1,inactive,
CCCC(C)C(O)CC (centres undefined),inactive,
N=C(N)N,inactive,
CC(C)(C)C(=O)CC(=O)C(C)(C)C,inactive,

# Assay: qHTS assay to test for compound auto fluorescence at 460 nm (blue) in HepG2 cells (AID 720687)
# Details: autofluorescence 405/460 nm, 1 h; series mostly up to 91.3 µM
# Summary of the method: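 Blue-channel autofluorescence (Ex/Em 405/460 nm, triamterene-equivalent) was measured after 1 hr compound exposure at 37 C, 5% CO2. Cells were HepG2, plated overnight at 37 C in MEM plus 10% FBS.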
Compound,outcome,"fluorescence, % of fluorescent control"
CCCCS,inactive,
CCNC(=O)C(C)OC(=O)Nc1ccccc1 (centres undefined),inactive,
CC(C)(Sc1cc(C(C)(C)C)c(O)c(C(C)(C)C)c1)Sc1cc(C(C)(C)C)c(O)c(C(C)(C)C)c1,,0.0012% [at 18.6 µM] (inactive)
O=C(O)CCC(=O)Nc1ccc(S(=O)(=O)Nc2nccs2)cc1,,-0.0217% [at 18.6 µM] (inactive)
CCCCC(CC)CCC(CC(C)C)OS(=O)(=O)O (centres undefined),inactive,
Cc1ccccc1C#N,inactive,
COC(=O)c1ccccc1Cl,inactive,
Cc1ccc2cccnc2c1,inactive,
Cc1cc(N)no1,inactive,
CN(C)CCC[C@@]1(c2ccc(F)cc2)OCc2cc(C#N)ccc21,inactive,
CCN(CC)CC,inactive,
C=C(C)C(=O)OCCOC1CC2CC1C1C=CCC21 (centres undefined),inactive,
O=C(O)CCCCCCCCCC(=O)O,inactive,
CC(O)CCCCn1c(=O)c2c(ncn2C)n(C)c1=O (centres undefined),inactive,
C=CC(=O)CC,inactive,
CCOCCOCCOC(C)=O,inactive,
CCCCCC(=O)CC,inactive,
C/C=C(\C)C=O,inactive,

Compound,outcome,"fluorescence, % of fluorescent control"
NC[C@H]1O[C@H](O[C@H]2[C@H](O)[C@@H](O[C@H]3O[C@H](CO)[C@@H](O)[C@H](N)[C@H]3O)[C@H](N)C[C@@H]2N)[C@H](N)[C@@H](O)[C@@H]1O,inactive,
Cc1ccc(NC(N)=O)cc1,inactive,
CC(C)(O)CCCC1=CCC(C=O)CC1 (centres undefined),inactive,
CCCC(=O)OC,inactive,
CCc1ccc(CC)cc1,inactive,
CCCCCCCCCCCCCCCC(=O)OC,,0.0931% [at 18.6 µM] (inactive)
O=S(=O)(O)CC(O)CCl (centres undefined),inactive,
CC[N+](C)(CC)CC,inactive,
CCCCCCCCCCCCCCCCN(C)C,,-0.0699% [at 3.72 µM] (inactive)
Cc1cc(C)c(C)c(C)c1,inactive,
O=C(O)COc1ccc2ccccc2c1,inactive,
Cc1ccc(O)c([N+](=O)[O-])c1,inactive,
Cc1ccc(N)nc1,inactive,
CCCC(C)C(O)CC (centres undefined),inactive,
N=C(N)N,inactive,
CN1C(CCl)Nc2cc(Cl)c(S(N)(=O)=O)cc2S1(=O)=O (centres undefined),inactive,
CC(C)(C)C(=O)CC(=O)C(C)(C)C,inactive,
